High-throughput results as filed in PubChem.
Sampled rows, rich in hits. Any-hit rate of the full collection: about 0.45%.
ERG Ets-DNA blk – ERG Ets/DNA interaction inhibition. 370,000 compounds, 0.028% hits. Potency, µM (doses to about 76.9 µM), inactives show at the highest dose FP activity, negative = inhibition, usual class: inhibitors. fluorescence polarization, His-ERG Ets domain / labelled DNA. P11308; active = well fitted inhibition curve with a large enough effect in the polarisation, with a control signal flat; inconclusive = small, poorly fitted or top-dose-only effect, or effect the other way, or a change in a side signal; inactive = no such curve, though single readings can be large or run the other way; the % refers to the polarisation;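 also: polarization taken with two DNA probes labelled with fluorescein and Texas red; potency is read from the fitted curve at half-maximal effect; % of control where 0% means no effect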
Target sequence (P11308 whole entry, looked up, the tested form may be a part): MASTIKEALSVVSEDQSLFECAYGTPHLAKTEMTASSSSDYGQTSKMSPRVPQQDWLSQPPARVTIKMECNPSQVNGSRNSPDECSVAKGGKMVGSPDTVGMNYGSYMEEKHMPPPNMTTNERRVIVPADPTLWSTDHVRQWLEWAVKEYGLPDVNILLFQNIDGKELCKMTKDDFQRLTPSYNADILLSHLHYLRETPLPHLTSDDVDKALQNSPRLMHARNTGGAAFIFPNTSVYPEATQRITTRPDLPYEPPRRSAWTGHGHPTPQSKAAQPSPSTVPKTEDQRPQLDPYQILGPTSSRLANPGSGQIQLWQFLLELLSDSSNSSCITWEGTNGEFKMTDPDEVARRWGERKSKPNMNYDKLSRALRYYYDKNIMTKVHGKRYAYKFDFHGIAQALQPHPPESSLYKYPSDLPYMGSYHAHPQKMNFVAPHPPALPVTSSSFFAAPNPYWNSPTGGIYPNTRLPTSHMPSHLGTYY
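His-tagged ERG Ets domain (1 uM in the protein solution; 300mM KCl, 50mM Tris-HCl, 1mM EDTA, 1mM DTT, pH 7.5) received compound, then a probe mix of 5 nM fluorescein-DNA and 100nM Texas-615-DNA. Fluorescence polarization was read for both dyes.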
RGS12 GoLoco inh – blocks human Gai1 binding to RGS12 GoLoco peptide, red readout. P63096. Gai1:RGS12 GoLoco peptide FP, rhodamine, 10 min. Potency, µM (highest dose often 61.6 µM), without a hit: at the top dose activity, negative = inhibition, actives largely listed as inhibitors. 230,000 compounds, 0.44% hits. AID 880; active = well fitted inhibition curve with a large enough effect, not every such curve was filed as active; inactive = no such curve, though single readings can be large or run the other way; also: potency is read from the fitted curve at half-maximal effect; % is scaled to controls: 0 for no effect and ±100 for the full control effect; nearly all actives have a fitted effect of over 30% in size
TexasRed fluor – counter-screen for TRb-SRC2 inhibitors: fluorescence interference. TRb/SRC2 Texas Red total fluorescence interference. Potency, µM (highest dose often 106 µM), for inactives: top-dose fluorescence change, negative = quenching. 280,000 compounds, 0.29% hits; active = well fitted curve in either direction with a large enough effect; inconclusive = small, poorly fitted or top-dose-only effect; also: potency is read from the fitted curve at half-maximal effect; % is scaled to controls: 0 for no effect and ±100 for the full control effect
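Human TRβ ligand-binding domain (0.6 uM) and Texas Red SRC2 peptide (20 nM) in Tris buffer with 1 uM T3 and 5% DMSO were incubated with pinned compound for 5 hr at ambient temperature. Total fluorescence was computed as S + 2P (555/632 nm).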
CBFb RUNX1 block – inhibitors of human CBF-beta and RUNX1 interaction. Potency, µM (doses to about 59.8 µM), for the others: top-dose activity, negative = inhibition, hits mostly inhibitors. AID 1477. AlphaScreen CBFb-His/RUNX1-biotin binding, biochemical. 230,000 tested, under 10 active; also: % of control where 0% means no effect
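Read-out: AlphaScreen. Format: His-CBF-beta with biotinylated RUNX1 (30 nM each) preincubated 20 min, compound 15 min, Ni-chelate plus streptavidin beads 90 min; room temperature throughout.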
TRb-SRC2 inh – disrupts binding of human TR beta to SRC2; TRbeta-SRC2 peptide binding, fluorescence polarization; receptor liganded with 1 µM T3; AID 1469; P10828; Potency, µM (series often up to 106 µM), for inactives: at the top dose activity change, negative = inhibition, most hits filed as inhibitors; 280,000 compounds, 0.065% hits;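 also: potency is read from the fitted curve at half-maximal effect; plate controls were bound peptide for no effect and peptide without receptor for full effect; nearly all actives have a fitted effect of over 50% in size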
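Polarization signal, normalized between peptide-alone and full complex controls, measured compound effects on T3-liganded human TRb LBD (0.6 uM) binding 20 nM Texas Red SRC2 peptide after 5 hr.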
a7 integrin act – integrin-mediated muscular dystrophy alleviation activation; alpha7betagal myoblasts, beta-gal FDG fluorescence, 48 h; Potency, µM (titrated, usually from 38.3 µM), without a hit: top-dose activation, hits mostly activators; 350,000 compounds, 0.064% hits; AID 624291;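 also: potency is read from the fitted curve at half-maximal effect; 100% = response of the positive control SU9516; nearly all actives have a fitted effect of over 60% in size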
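Alpha7betagal+/- myoblasts (passage 13) were plated 16-24 hr, then exposed to compounds (1:260 dilution of DMSO stock) for 48 hours at 37C. After MPER lysis, β-galactosidase reporter activity was read as FDG fluorescence (ex 480/em 540) after 30 minutes.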
Starred values were filed as active, the others as inactive; u = inconclusive; x = not tested or not shown; ! = not active in a repeat; [ ] = dose if it differs, or a comment. Unless noted, calls follow the shape of the dose curve; as a rule, active = well fitted curve in the direction sought with a large enough effect; inconclusive = small, poorly fitted or top-dose-only effect, or another doubt; inactive = no such curve, though single readings can be large; an effect the other way counts as inactive or inconclusive.

SMILES	ERG Ets-DNA blk	RGS12 GoLoco inh	TexasRed fluor	CBFb RUNX1 block	TRb-SRC2 inh	a7 integrin act
CCC(CNc1cc(OC)cc2cccnc12)NC1CCCCC1 (configuration not stated)	-4%	28µM*	5%	x	u	-71%
CC[n+]1ccc(C[n+]2ccccc2)c2ccccc21	-3%	18µM*	-1%	16%	2%	17%
CCN(CC)S(=O)(=O)c1nnc(NC(=O)COc2ccc(C)cc2)s1	-1%	x	-29%	x	3%	x
Cc1ccccc1-n1sc2cc(F)ccc2c1=O	12%	28µM*	-1%	-5%	-4%	-72%
CCCC[C@H](NC(C)=O)C(=O)N[C@H]1CC(=O)NCCCC[C@@H](C(N)=O)NC(=O)[C@H](Cc2c[nH]c3ccccc23)NC(=O)[C@H](CCCN=C(N)N)NC(=O)[C@@H](Cc2ccccc2)NC(=O)[C@H](Cc2cnc[nH]2)NC1=O	x	x	4%	-3%	-3%	x
CC(=O)[C@@H]1[C@H]2[C@H](C(=O)[C@H]3OC[C@@H]2O3)[C@H]2C=Cc3ccccc3N21	x	10%	35µM*[fluorescent]	-16%[21.7 µM]	6%	x
CCOc1ccc(S(=O)(=O)Nc2cccc(-c3ccc(N4CCCC4)nn3)c2)cc1	4%	x	20µM*[quencher]	x	-7%	x
COc1ccc(/C=C/C(=O)O)cc1	5%	10%	45µM*![fluorescent]	8%	25µM*!	13%
N=C1N=C(N)c2cc3ccccc3cc21	x	2%	-4%	-1%[21.7 µM]	3%	x
O=c1c2ccccc2sn1-c1cccc(Cl)c1	x	x	x	x	x	-51%
O=C(NCc1ccccc1Cl)c1cnc(N2CCOCC2)c2ccccc12	2%	x	4%	x	0%	x
COc1ccccc1N1CCN(c2ccc(-c3ccccc3)nn2)CC1	x	13µM*	0%	3%	6%	-38%
O=c1c2ccccc2sn1-c1ccccc1	-2%	18µM*	-2%	-1%	-11%	-71%
CCCCCCCCCCCCCCOS(=O)(=O)O	x	x	-3%	11%	-5%	x
CCOC(=O)CC(NC(=O)c1cc2cc(Cl)ccc2oc1=O)c1ccc(C)cc1 (configuration not stated)	-1%	x	14µM*[quencher]	x	-10%	x
O=Nc1c(O)[nH]c2ccccc12.[Cu].[O-]/N=C1/C(=[OH+])Nc2ccccc21	x	0%[14.2 µM]	x	x	x	x
CCCSCCCNC(=O)C1CCN(C(=O)c2cc3sccc3n2C)CC1	-4%	x	32µM*[quencher]	x	-9%	x
COc1ccc(N2CSC3=C(C#N)C(c4cc(OC)c(OC)cc4OC)CC(=O)N3C2)c(OC)c1 (configuration not stated)	3%	-8%	5%	-15%	2%	-32%
Nn1cnc2c([nH]c3ccccc32)c1=O	1%	4%	1122µM*[quencher]	-6%	-20%[53 µM]	-3%
CCOC(=O)C(C(=O)OCC)C(C(=O)OCC)N1CCOCC1 (configuration not stated)	1%	14µM*	1%	15%	-21%	7%
CSc1nc(=O)n2cc(C)ccc2n1	28µM*	-4%	2%	1%	-5%	-4%
CCn1c(CN2CCCCC2)nc2cc(NC(=O)c3ccccc3[N+](=O)[O-])ccc21	-14%	x	-6%	x	-4%	x
COC1C(OC(=O)/C=C/C=C/C=C/C=C/C(=O)O)CCC2(CO2)C1C1(C)OC1CC=C(C)C (configuration not stated)	x	6%	-3%	x	1%	x
O=C(NC(=S)NCc1ccc(-c2nc3ccccc3s2)cc1)c1ccco1	-4%	x	4%	3%	-1%	2%
CCC1(c2ccccc2)NC(=O)NC1=O (configuration not stated)	x	x	-24%	-3%	5%	x
